These results are taken from the supplement of paper PMC9694430.

In the assay the test system is LOC_OS04G35114-cb001. The assay is described as follows: thermal shift delta Tm vs DMSO control; higher = stronger stabilization (binding). The note with it: 12.5 µM; protein concentration 2 µM. The essentials:
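Purified, E. coli-expressed rice kinase domain constructs were tested by differential scanning fluorimetry in 96-well plates: 19.5 μl of 2 μM kinase in 100 mM potassium phosphate pH 7.5, 150 mM NaCl, 10% glycerol, 5 × SYPRO Orange, plus compound in DMSO. Fluorescence was read from 25°C to 95°C at 0.05°C/s. Melting temperatures came from Boltzmann fits, and the shift is the triplicate mean relative to protein with DMSO alone.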
For `COc1ccc(CC(=O)Nc2nc3c(s2)CCc2ccccc2-3)cc1OC`, the “thermal shift delta Tm” value came out at 0.71 °C.

As to `CNS(=O)(=O)Nc1nccc(Cc2c(C)c3ccc(Oc4ncccn4)cc3oc2=O)c1F`, the “thermal shift delta Tm” value was -0.07 °C.

Turning to `C[C@H](NC(=O)/C(C#N)=C/c1cccc(Br)n1)c1ccccc1`, the “thermal shift delta Tm” value is -1.1 °C.

On to `COc1ccc(COc2cc3oc(=O)c4cc(C(C)O)ccc4c3cc2OC)cc1` (configuration not stated) [Palomid 529 (P529)], for which the “thermal shift delta Tm” value is 0.78 °C.

In the case of `CC(C)(C)Cn1c(N)nc2ccc(-c3[nH]c(C(C)(C)C)nc3-c3ccc(F)cc3)nc21`, the “thermal shift delta Tm” value was determined as 0.02 °C.

As for `COc1ccccc1-c1cc(Nc2cccc(CS(N)(=O)=O)c2)ncn1`, the “thermal shift delta Tm” value is 1.63 °C.

Consider `Cn1cnc(N)c2ncnc1-2` [3-Methyladenine (3-MA)], for which the “thermal shift delta Tm” value was 0.91 °C.

Consider `C=CC(=O)N[C@H]1CCOC[C@H]1Nc1ncc2cc(-c3c(Cl)c(OC)cc(OC)c3Cl)ccc2n1`, for which the “thermal shift delta Tm” value was 0.09 °C.

With `CCS(=O)(=O)Nc1ccc2c(c1)/C(=C(/Nc1ccc(CN3CCCCC3)cc1)c1ccccc1)C(=O)N2` [Hesperadin], the “thermal shift delta Tm” value is 13.2 °C.

Take `Cc1cc(Nc2cc(N3CCN(C)CC3)nc(/C=C/c3ccccc3)n2)n[nH]1` [ENMD-2076 L-(+)-Tartaric acid]: the “thermal shift delta Tm” value stood at 6.49 °C.

Consider `Cc1ccc(F)c(NC(=O)Nc2ccc(-c3cccc4[nH]nc(N)c34)cc2)c1` [Linifanib (ABT-869)], for which the “thermal shift delta Tm” value turned out to be 2.54 °C.

For the compound `CO[C@H]1C[C@@H]2CC[C@@H](C)[C@@](O)(O2)C(=O)C(=O)N2CCCC[C@H]2C(=O)O[C@H]([C@H](C)C[C@@H]2CC[C@@H](OCCO)[C@H](OC)C2)CC(=O)[C@H](C)/C=C(\C)[C@@H](O)[C@@H](OC)C(=O)[C@H](C)C[C@H](C)/C=C/C=C/C=C/1C` [Everolimus (RAD001)], the “thermal shift delta Tm” value was -0.39 °C.
